Among the data in PubChem BioAssay are composite z-score and z-score values, retold here.

The nature of assay [1]: compounds binding Alexa647 anti-His antibody – biochemical, small-molecule microarray, 635 nm fluorescence, artefact control for SMM control protein annotation, primary screen (AID 1128).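 Also: score merges feature fluorescence with signal-to-noise for each printed compound spot.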 The note with it: higher = more signal.
The subject of assay [2] is Human papillomavirus type 1a E7 protein (residues 1-88). The assay can be described thus: HPV1a E7 small-molecule binders, primary screen, biochemical, small-molecule microarray, residues 1-88, 635 nm (AID 1129). The note with it: small-molecule microarray binding, fluorescence 635 nm; higher = more signal.
The target in assay [3] is Focal adhesion kinase 1 (Homo sapiens) (UniProt Q05397). The assay can be described thus: PTK2 protein binding on printed compound slides – biochemical, small-molecule microarray, 635/667 nm fluorescence, BSA, DTT, primary screen (AID 1130).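 Also: composite of spot emission at 667 nm and signal to noise over triplicate slides.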 The settings on record: 635 nm fluorescence, higher = more signal.
The subject of assay [4] is Fibrinogen (Alexa647-labelled). The assay can be described thus: Alexa647-fibrinogen binding to printed small molecules – biochemical, small-molecule microarray, 635/667 nm fluorescence, artefact control for SMM control-protein annotation, profiling panel (AID 1131).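 Also: z-score merges 667 nm fluorescence with per-spot signal-to-noise over triplicate slides.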 The settings on record: fibrinogen-A647 binding fluorescence, higher = more signal.
Assay [5] deals with Follistatin (Homo sapiens) (UniProt P19883). As to the kind of experiment: FST protein binding to printed compounds – biochemical, small-molecule microarray, 635/667 nm fluorescence, primary screen (AID 1132). The note with it: 635 nm fluorescence, higher = more signal.
Assay [6] concerns the target Fibroblast growth factor 2 (Homo sapiens) (UniProt P09038). As to the kind of experiment: basic fibroblast growth factor binding to printed compounds – biochemical, small-molecule microarray, 635/667 nm fluorescence, primary screen (AID 1133). The settings on record: FGF2, fluorescence 635/667, higher = more signal.
Assay [7] is described as follows: JC-1 mitochondrial potential readout, lung cancer cells – cell-based, A549, JC-1 fluorescence, basal, 24 h, 100 nL, profiling panel (AID 1138).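 Also: A549 lung adenocarcinoma cells under basal conditions with no added stimulus; test concentration not given here.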 The settings on record: higher = more signal.
For another assay, the system named is Lefty1. As to the kind of experiment: Lefty1 protein binding to printed compounds – biochemical, small-molecule microarray, 635/667 nm fluorescence, primary screen (AID 1139). The settings on record: fluorescence 635/667, higher = more signal.
Assay [8] relates to wheat germ agglutinin (Triticum aestivum), Alexa647-labelled. As to the kind of experiment: Alexa647-WGA lectin binding to printed small molecules – biochemical, small-molecule microarray, 635/667 nm fluorescence, artefact control for SMM control-protein annotation, profiling panel (AID 1140).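 Also: score merges 667 nm feature emission with signal to noise over triplicate slides.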 The note with it: WGA-A647 binding, 635 nm fluorescence, higher = more signal.
The target in assay [9] is Luciferin 4-monooxygenase (Photinus pyralis) (UniProt P08659). As to the kind of experiment: inhibition of purified Photinus pyralis luciferase – biochemical, luminescence, purified enzyme, 2006 set, primary screen (AID 1141).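 Also: cell-free assay with purified firefly luciferase at 100 ng per well in PBS; test concentration not given here.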 The settings on record: purified firefly luciferase, SteadyGlo luminescence, 30 min; higher = more signal, called active from +8 up or from −8 down.

Assay [10] relates to Wnt5a (protein binding on small-molecule microarray). The assay can be described thus: small molecules binding Wnt5a protein – biophysical, small-molecule microarray, 635/667 nm fluorescence, primary screen (AID 1142).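 Also: fluorescence read at 667 nm with signal to noise per printed feature.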 The note with it: 635 nm fluorescence, higher = more signal.
The nature of assay [11]: ATP-based viability of Huh7 replicon cells – cell-based, CellTiter-Glo luminescence, basal, 48 h, cytotoxicity control for HCV replication inhibitor project, primary screen (AID 1143).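 Also: Huh7 hepatoma cells carrying a hepatitis C replication reporter with no stimulus; test concentration not given here.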 The note with it: higher = more signal, called active from +8 up or from −8 down.
Assay [12] can be described thus: Pseudomonas biofilm growth suppression – PAO1 strain, BacTiter-Glo luminescence, LB-PBS, primary screen (AID 1144). The note with it: P. aeruginosa PAO1 biofilm, 12 h, higher = more signal.
The nature of assay [13]: basal CRE-LacZ reporter activity in PC12 – cell-based, unstimulated, primary screen (AID 1145). The note with it: no forskolin, luminescence, 4.5 h, higher = more signal, called active from +8 up or from −8 down.
The nature of assay [14]: forskolin-driven CRE-LacZ activity in PC12 – cell-based, CRE-LacZ reporter, forskolin-stimulated, primary screen (AID 1146).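 Also: PC12 cells with 6xCRE LacZ reporter stimulated by forskolin 10 µM; beta-galactosidase reporter signal reflecting CREB driven transcription.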 The note with it: luminescence, 4.5 h, higher = more signal, called active from +8 up or from −8 down.
The target in assay [15] is Streptavidin (Streptomyces avidinii) (UniProt P22629). As to the kind of experiment: compounds binding control protein streptavidin – biophysical, small-molecule microarray, 635/667 nm fluorescence, artefact control for SMM compound annotation, primary screen (AID 1147).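 Also: signal reflects streptavidin binding to arrayed compounds as a control protein.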 The settings on record: higher = more signal.
Assay [16] can be described thus: probe aInhba binding on compound microarray – biochemical, small-molecule microarray, 635/667 nm fluorescence, primary screen (AID 1148).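 Also: score merges 667nm spot fluorescence with signal-to-noise for antibody binding to printed compounds.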 The settings on record: higher = more signal.
In assay [17] the target is Torsin-1A (Homo sapiens) (UniProt O14656). The assay can be described thus: TOR1A wild-type binding on microarray – cell lysate, small-molecule microarray, lysate, 635/667 nm, primary screen (AID 1149). The settings on record: COS7 hTOR1A-WT lysate, 635 nm fluorescence, higher = more signal.
Assay [18] shares this target. As to the kind of experiment: torsin A mutant lysate binding on microarrays – cell lysate, small-molecule microarray, COS7 lysate, 635/667 nm fluorescence, primary screen (AID 1150).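 Also: score pools 667 nm emission and signal to noise measuring lysate protein binding.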 The settings on record: COS7 hTOR1A mutant lysate, 635 nm fluorescence, higher = more signal.
The subject of assay [19] is Sonic hedgehog protein (Shh). As to the kind of experiment: Sonic hedgehog microarray binding compounds – biochemical, small-molecule microarray, 635/667 nm fluorescence, primary screen (AID 1151).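 Also: Shh protein binding to compounds spotted on small-molecule microarray slides; score combines spot fluorescence intensity with signal-to-noise across triplicate slides.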 The note with it: 635 nm fluorescence, higher = more signal.

Values joined by “and” are separate entries in the source; they are usually repeats but may differ in a detail not shown here. Equal entries are not always repeated. Active and inactive are the calls of the source. Unless noted, no rule for the calls is given here.

Fibroblast growth factor 2 (Homo sapiens), sequence (P09038 whole entry, looked up): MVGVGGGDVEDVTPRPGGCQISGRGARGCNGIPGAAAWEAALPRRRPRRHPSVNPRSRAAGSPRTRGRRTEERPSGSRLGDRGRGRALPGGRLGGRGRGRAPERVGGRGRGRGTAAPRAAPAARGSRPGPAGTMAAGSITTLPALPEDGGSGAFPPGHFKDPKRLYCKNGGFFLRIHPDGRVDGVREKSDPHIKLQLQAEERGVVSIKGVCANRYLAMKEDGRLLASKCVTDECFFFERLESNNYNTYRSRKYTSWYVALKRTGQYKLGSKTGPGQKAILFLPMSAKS
Streptavidin (Streptomyces avidinii), sequence (P22629 whole entry, looked up): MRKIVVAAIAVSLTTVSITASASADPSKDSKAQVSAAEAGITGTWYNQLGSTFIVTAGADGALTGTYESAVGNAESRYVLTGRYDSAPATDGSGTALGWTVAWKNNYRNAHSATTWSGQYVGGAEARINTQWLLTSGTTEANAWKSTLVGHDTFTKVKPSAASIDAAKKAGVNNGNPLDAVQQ
Follistatin (Homo sapiens), sequence (P19883 whole entry, looked up): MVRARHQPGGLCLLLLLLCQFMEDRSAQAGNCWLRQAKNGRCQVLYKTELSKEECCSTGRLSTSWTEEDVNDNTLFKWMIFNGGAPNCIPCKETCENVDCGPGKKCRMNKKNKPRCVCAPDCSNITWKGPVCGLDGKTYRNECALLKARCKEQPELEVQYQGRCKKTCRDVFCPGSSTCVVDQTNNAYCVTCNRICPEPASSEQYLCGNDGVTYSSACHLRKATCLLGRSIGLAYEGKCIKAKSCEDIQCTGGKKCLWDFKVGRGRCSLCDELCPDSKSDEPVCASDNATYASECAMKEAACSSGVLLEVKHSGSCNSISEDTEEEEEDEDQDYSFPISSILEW
Torsin-1A (Homo sapiens), sequence (O14656 whole entry, looked up): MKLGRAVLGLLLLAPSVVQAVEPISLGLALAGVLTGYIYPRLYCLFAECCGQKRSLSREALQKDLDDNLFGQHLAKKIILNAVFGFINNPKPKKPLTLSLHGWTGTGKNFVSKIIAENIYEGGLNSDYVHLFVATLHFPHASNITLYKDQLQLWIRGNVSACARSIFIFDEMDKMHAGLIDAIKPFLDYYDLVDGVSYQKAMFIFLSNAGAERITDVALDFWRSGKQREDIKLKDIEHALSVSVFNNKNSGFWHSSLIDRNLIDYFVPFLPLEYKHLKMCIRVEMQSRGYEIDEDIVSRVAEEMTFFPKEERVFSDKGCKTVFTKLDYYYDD
Luciferin 4-monooxygenase (Photinus pyralis), sequence (P08659 whole entry, looked up): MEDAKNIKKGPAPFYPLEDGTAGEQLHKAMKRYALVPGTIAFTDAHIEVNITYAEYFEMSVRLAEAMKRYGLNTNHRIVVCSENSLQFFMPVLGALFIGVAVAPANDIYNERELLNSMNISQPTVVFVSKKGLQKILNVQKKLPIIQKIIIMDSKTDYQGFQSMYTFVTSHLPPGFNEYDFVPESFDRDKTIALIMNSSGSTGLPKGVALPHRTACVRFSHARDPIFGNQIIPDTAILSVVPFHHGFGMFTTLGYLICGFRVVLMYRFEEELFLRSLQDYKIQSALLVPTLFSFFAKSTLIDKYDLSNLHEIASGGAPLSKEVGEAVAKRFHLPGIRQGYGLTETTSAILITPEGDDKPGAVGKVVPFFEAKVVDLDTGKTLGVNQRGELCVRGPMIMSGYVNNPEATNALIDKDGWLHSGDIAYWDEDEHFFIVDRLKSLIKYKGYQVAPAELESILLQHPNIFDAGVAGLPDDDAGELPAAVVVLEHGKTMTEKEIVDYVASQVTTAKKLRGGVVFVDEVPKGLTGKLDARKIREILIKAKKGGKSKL
Focal adhesion kinase 1 (Homo sapiens), sequence (Q05397 whole entry, looked up): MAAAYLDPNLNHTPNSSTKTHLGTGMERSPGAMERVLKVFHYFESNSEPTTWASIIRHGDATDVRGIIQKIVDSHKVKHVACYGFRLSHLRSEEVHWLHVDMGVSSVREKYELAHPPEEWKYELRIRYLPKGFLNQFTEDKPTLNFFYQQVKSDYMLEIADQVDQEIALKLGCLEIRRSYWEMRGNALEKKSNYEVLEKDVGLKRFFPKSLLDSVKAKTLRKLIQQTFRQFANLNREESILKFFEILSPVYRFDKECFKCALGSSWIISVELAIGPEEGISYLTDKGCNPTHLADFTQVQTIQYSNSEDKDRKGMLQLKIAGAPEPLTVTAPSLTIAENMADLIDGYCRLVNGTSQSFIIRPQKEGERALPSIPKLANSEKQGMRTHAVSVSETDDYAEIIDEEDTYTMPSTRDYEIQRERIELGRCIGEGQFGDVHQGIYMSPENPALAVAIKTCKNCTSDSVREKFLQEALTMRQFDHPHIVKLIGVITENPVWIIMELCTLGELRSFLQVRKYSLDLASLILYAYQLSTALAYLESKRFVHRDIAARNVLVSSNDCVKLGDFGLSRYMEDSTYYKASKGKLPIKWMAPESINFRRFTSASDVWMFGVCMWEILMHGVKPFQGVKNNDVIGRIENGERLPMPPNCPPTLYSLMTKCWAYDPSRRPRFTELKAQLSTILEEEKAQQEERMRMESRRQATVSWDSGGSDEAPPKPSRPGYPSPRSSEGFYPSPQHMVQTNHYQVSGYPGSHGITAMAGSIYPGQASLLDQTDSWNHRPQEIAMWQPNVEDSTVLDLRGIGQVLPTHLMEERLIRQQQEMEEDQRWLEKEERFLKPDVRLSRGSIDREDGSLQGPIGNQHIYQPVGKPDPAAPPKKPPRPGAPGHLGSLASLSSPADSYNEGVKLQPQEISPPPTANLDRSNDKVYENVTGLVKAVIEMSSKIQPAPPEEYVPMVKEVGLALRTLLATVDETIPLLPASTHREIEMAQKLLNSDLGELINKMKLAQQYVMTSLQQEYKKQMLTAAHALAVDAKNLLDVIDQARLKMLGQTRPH

As for `C=CCN(C(=O)C1N(C(C)(C)CO)C(=O)C2C(C(=O)O)C3C=CC21O3)c1ccc(OC)cc1` (stereo not given), the composite z-score in assay [1] was -2.21 and -2.2; in assay [2], -1.08 and -1.45; in [3], -0.488 and -0.747; in assay [4], -1.1 and -1.88; in [5] it was -2.74 and -3.18; in assay [6], -2.91 and -2.56. The composite z-score in the assay with Lefty1 was -2.07 and -3.54; in [8] it was -1.08 and -2.01; in assay [10], -0.737 and -0.572; in assay [15], -1.73 and -1.67; in assay [16] it was -0.227 and -0.38; with Torsin-1A (Homo sapiens) [17], -2.67 and -1.85. Moreover, the composite z-score with Torsin-1A (Homo sapiens) [18] is -1.25 and -2.3; in assay [19], -0.639 and -2.16. Also, the z-score in [7] is 0.869 and 0.79; in assay [9], -2.06 (inactive) and -1.09 (inactive); in [11], -0.265 (inactive) and -0.156 (inactive); in assay [12], 1.42 (inactive); in assay [13] it was -0.761 (inactive) and -0.501 (inactive); in [14], -1.27 (inactive) and -0.62 (inactive).
Take `CO[C@@H]1C=CCC(=O)N2CCC[C@H]2C(=O)OC[C@H](C)C(=O)OC[C@H]1C`: the composite z-score in assay [1] was 0.761; in [2], -0.624; in assay [3] it was 0.0548; in assay [4], -1.04; in [5] it was 1.23; in assay [6], 0.109. Also, the composite z-score was 0.864 in the assay on Lefty1; 0.508 in assay [8]; -0.0492 in assay [10]; -0.69 in assay [15]; -0.186 in assay [16]; 0.772 with Torsin-1A (Homo sapiens) [17]. The composite z-score in the assay with Torsin-1A (Homo sapiens) [18] worked out at 1.63; in [19] it was 1.64. In addition, the z-score in assay [7] was 1.54; in assay [9], -1.87 (inactive); in assay [11] it was 0.0002 (inactive); in assay [12] it was -0.789 (inactive); in assay [13] it was -0.113 (inactive); in [14] it was -0.192 (inactive).
In the case of `COc1ccc(COC(=O)NN=C2C[C@@H](O)[C@@H](O)[C@@H]3[C@@H]4C(=O)N(C(C)(C)C)C(=O)[C@@H]4CC[C@H]23)cc1`, the composite z-score in [1] was determined as 1.34; in assay [2], 0.797; in assay [3], 0.0704; in [4], 0.816; in [5], 0.126; in assay [6], 0.699. Moreover, the composite z-score with Lefty1 was 0.281; in [8] it was 0.0873; in [10], -0.0647; in assay [15], -0.199; in [16], -0.151; with Torsin-1A (Homo sapiens) [17], 0.656. Besides, the figures for the composite z-score (with Torsin-1A (Homo sapiens) [18]; in assay [19]) were -0.178 and 0.352, respectively. In addition, the z-score in assay [7] is 0.453; in [9] it was -1.08 (inactive); in [11], -1.47 (inactive); in [12] it was 0.439 (inactive); in assay [13], 0.876 (inactive); in assay [14], 0.479 (inactive).
In the case of `COC(=O)C1=C2N(Cc3ccccc3)C(C)=C(C(=O)OC)[C@@H](c3ccccc3)N2C(=O)[C@](O)(C(=O)OC)C1`, the composite z-score in assay [1] is 0.0444 and -0.657; in assay [2], 0.644 and 0.0112; in assay [3], 0.268 and -0.172; in [4], 0.985 and 0.0539; in [5], 0.419 and 0.587; in assay [6], 1.71 and 0.858. Besides, the composite z-score is 0.911 and 0.508 with Lefty1; 0.526 and -0.342 in assay [8]; -0.0382 and -0.0845 in assay [10]; -0.302 and -0.327 in assay [15]; -0.0736 and -0.0895 in [16]; 1.04 and 2.21 with Torsin-1A (Homo sapiens) [17]. The composite z-score was 0.42 and 3.89 with Torsin-1A (Homo sapiens) [18]; 0.71 and 0.673 in assay [19]. Besides, the z-score is 0.218 and 0.136 in [7]; -0.0132 (inactive) and 0.18 (inactive) in assay [9]; -0.124 (inactive) and 0.0688 (inactive) in [11]; 0.917 (inactive) and -0.22 (inactive) in assay [12]; 2.08 (inactive) and 1.8 (inactive) in assay [13]; -1.03 (inactive) and -0.435 (inactive) in [14].
